Screens: PubChem, Sanford-Burnham Center for Chemical Genomics
Hits are enriched below; roughly 28% of the tested compounds scored in any of these assays.
Mac1 fbg enh = enhancers of human CD11b/CD18 binding to fibrinogen; actives 0.07% (n = 93,000); activation, % at 10 µM; K562 CD11b/CD18 adhesion to fibrinogen, ATPlite luminescence; AID 1499; P05107+P11215;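 active = 10 µM primary screen giving 50% or more activity, confirmed by 40% or more on retest at that dose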
Mac1 fbg inh = inhibitors of human CD11b/CD18 binding to fibrinogen. K562 CD11b/CD18 adhesion to fibrinogen, ATPlite luminescence; Mn2+ added to activate the integrin. inhibition, % at 10 µM. P05107+P11215. AID 1497. actives 0.54% (n = 93,000);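 active = primary inhibition of 50% or more at 10 µM, then 40% or more on retest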
CYP2C19 inh = inhibitors of human CYP2C19; actives 21% (n = 96,000); inhibition, % at 5 µM; P33261; AID 778; CYP2C19 Supersomes, luciferin-H EGE luminescence, 30 min;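 active = CYP2C19 inhibition above a set limit at 5 µM in the primary screen, cut at about 50% in these data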;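 also: plate controls were negative control wells for no effect and 2.5 mM tranylcypromine positive control for full effect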
Target sequence (P33261 whole entry, looked up): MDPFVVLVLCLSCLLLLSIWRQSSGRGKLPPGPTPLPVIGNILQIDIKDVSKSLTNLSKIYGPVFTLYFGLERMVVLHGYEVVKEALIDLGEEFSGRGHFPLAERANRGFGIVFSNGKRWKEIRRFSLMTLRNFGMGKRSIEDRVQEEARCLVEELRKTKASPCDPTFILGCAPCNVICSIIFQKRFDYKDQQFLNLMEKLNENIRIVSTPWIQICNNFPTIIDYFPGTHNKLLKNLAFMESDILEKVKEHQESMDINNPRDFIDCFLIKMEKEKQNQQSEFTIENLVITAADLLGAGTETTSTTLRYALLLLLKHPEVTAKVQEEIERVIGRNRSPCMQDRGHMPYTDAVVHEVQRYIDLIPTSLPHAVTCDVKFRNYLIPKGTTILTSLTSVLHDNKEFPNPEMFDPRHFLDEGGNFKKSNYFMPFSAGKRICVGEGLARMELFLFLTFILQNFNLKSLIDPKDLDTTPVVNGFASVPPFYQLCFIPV
CYP2C9 inh = blocks human cytochrome P450 2C9; CYP2C9 Supersomes, luciferin-H conversion, luminescence; P11712; inhibition, % at 5 µM; actives 20% (n = 96,000); AID 777;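 active = blocking of liver enzyme CYP2C9 beyond about 50% at 5 µM, limit read from the data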
CYP2C19 act = increases human CYP2C19 enzyme activity; P33261; AID 1025; 96,000 tested, under 10 active; activation factor at 5 µM; recombinant CYP2C19, luciferin-H EGE luminescence; stronger effect = higher value; 0 = fully inhibited enzyme, 1 = untreated enzyme;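 active = activation factor of at least 2 at 5 µM in the primary screen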;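 also: 0 = wells with 2.5 mM tranylcypromine and 1 = vehicle-only wells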
CYP2C9 act = activators of human CYP2C9; P11712; recombinant CYP2C9, luciferin-H conversion, luminescence; stronger effect = higher value; factor 1 = untreated enzyme, 0 = blocked; activation factor at 5 µM; actives 1.4% (n = 96,000); AID 1024;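 active = activation factor of 2 or more for CYP2C9 at a 5 µM dose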;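 also: 0 = sulfaphenazole-blocked wells and 1 = vehicle-only wells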
Numbers without * were called inactive.

Screening O=C(NCc1ccccc1)N1CCN(c2ccc(Cl)c(Cl)c2)CC1 returned Mac1 fbg enh 1, Mac1 fbg inh 2, CYP2C19 inh -3, CYP2C9 inh 22, CYP2C19 act 1 and CYP2C9 act 0.8.
For O=C(c1cccs1)n1nc(-c2ccccc2)nc1NCc1ccc(F)cc1 the results were Mac1 fbg enh -4, Mac1 fbg inh 2, CYP2C19 inh 4, CYP2C9 inh 22, CYP2C19 act 1 and CYP2C9 act 0.8.
Screening COc1ccc2nc3sc(C(=O)NCc4cccs4)c(N)c3cc2c1 returned Mac1 fbg enh 32, Mac1 fbg inh 1, CYP2C19 inh 77*, CYP2C9 inh 56*, CYP2C19 act 0.2 and CYP2C9 act 0.4.
`Cc1cc(C)c(OC2(c3ccccc3)OC(=O)c3ccccc32)c(C)c1` (stereo unspecified) gave CYP2C19 inh 54*, CYP2C9 inh 55*, CYP2C19 act 0.5 and CYP2C9 act 0.5.
For CC(=O)Nc1cccc(NC(=O)CSc2nnnn2Cc2ccccc2)c1 the results were Mac1 fbg enh -3, Mac1 fbg inh 0, CYP2C19 inh 32, CYP2C9 inh 42, CYP2C19 act 0.7 and CYP2C9 act 0.6.
For COc1cc(-c2nnc(CSc3nc4ccccc4s3)o2)cc(OC)c1OC the results were Mac1 fbg enh 4, Mac1 fbg inh 3, CYP2C19 inh 53*, CYP2C9 inh 65*, CYP2C19 act 0.5 and CYP2C9 act 0.3.
Screening Cc1sc(N/N=C/c2cccs2)nc1-c1ccccc1 returned Mac1 fbg enh -2 and Mac1 fbg inh 8.
For CC(=O)NC(CCS(C)(=O)=O)C(=O)Nc1cccc2ccccc12 (stereo unspecified) the results were Mac1 fbg enh -1, Mac1 fbg inh -15, CYP2C19 inh 6, CYP2C9 inh 54*, CYP2C19 act 0.9 and CYP2C9 act 0.5.
CC1=C(C(=O)OC2CCCCCCC2)C(c2cc3c(cc2Br)OCO3)CC(=O)N1 (stereo unspecified) was read as Mac1 fbg enh 4, Mac1 fbg inh 0, CYP2C19 inh 75*, CYP2C9 inh 85*, CYP2C19 act 0.2 and CYP2C9 act 0.2.
CSc1ccc(-c2nnn(Cc3ccc(Br)cc3)n2)cc1 was read as Mac1 fbg enh -3, Mac1 fbg inh 21, CYP2C19 inh 75*, CYP2C9 inh 30, CYP2C19 act 0.2 and CYP2C9 act 0.7.
For COC(=O)CNC(=O)CCCCC(=O)NCC(=O)OC the results were Mac1 fbg enh 4, Mac1 fbg inh 19, CYP2C19 inh -14, CYP2C9 inh -14, CYP2C19 act 1.1 and CYP2C9 act 1.1.
For O=C(N1CCOCC1)N1CCN(Cc2ccccc2)CC1 the results were Mac1 fbg enh -2, Mac1 fbg inh 0, CYP2C19 inh 82*, CYP2C9 inh -10, CYP2C19 act 0.2 and CYP2C9 act 1.1.
`CCSc1ccccc1C(=O)NCc1ccc2c(c1)OCO2` gave Mac1 fbg enh -5, Mac1 fbg inh 5, CYP2C19 inh 99*, CYP2C9 inh 37, CYP2C19 act 0 and CYP2C9 act 0.6.
`Cc1ccc(-c2cc(C(=O)Nc3ccc(S(=O)(=O)Nc4nccs4)cc3)c3ccccc3n2)c(C)c1` gave Mac1 fbg enh 57 and Mac1 fbg inh -11.
c1ccc(OCc2nc(-c3cccs3)no2)cc1 was read as Mac1 fbg enh 2, Mac1 fbg inh -47, CYP2C19 inh 74*, CYP2C9 inh 62*, CYP2C19 act 0.3 and CYP2C9 act 0.4.
Screening COc1cc(OC)c2c(C)c(Cl)c(=O)oc2c1 returned Mac1 fbg enh 4, Mac1 fbg inh 0, CYP2C19 inh 4, CYP2C9 inh -10, CYP2C19 act 1 and CYP2C9 act 1.1.
For O=C(Nc1ccccc1)c1ccc(NC2CCCCC2)c(S(=O)(=O)N2CCOCC2)c1 the results were Mac1 fbg enh 3, Mac1 fbg inh -10, CYP2C19 inh 83*, CYP2C9 inh 82*, CYP2C19 act 0.2 and CYP2C9 act 0.2.
`Cc1ccnc(NCn2nnc3ccccc32)c1` gave CYP2C19 inh -6, CYP2C9 inh -3, CYP2C19 act 1.1 and CYP2C9 act 1.
O=C(c1cccs1)N1CCC(c2ccccc2)C1 (stereo unspecified) was read as Mac1 fbg enh 4, Mac1 fbg inh -57, CYP2C19 inh 98*, CYP2C9 inh 81*, CYP2C19 act 0 and CYP2C9 act 0.2.
Screening O=C1CC(SCCO)C(=O)N1c1ccc(Oc2ccccc2)cc1 (stereo unspecified) returned Mac1 fbg enh 1, Mac1 fbg inh -22, CYP2C19 inh 24, CYP2C9 inh 4, CYP2C19 act 0.8 and CYP2C9 act 1.
`COc1ccc(C)cc1S(=O)(=O)N(CC(=O)Nc1ccc2c(c1)OCCO2)Cc1ccccc1` gave Mac1 fbg enh 1, Mac1 fbg inh -32, CYP2C19 inh 100*, CYP2C9 inh 98*, CYP2C19 act 0 and CYP2C9 act 0.
`COCC(C)n1c(C)cc(C(=O)CSc2nc3ccccc3c(=O)[nH]2)c1C` (stereo unspecified) gave Mac1 fbg enh -1, Mac1 fbg inh 12, CYP2C19 inh 43, CYP2C9 inh 14, CYP2C19 act 0.6 and CYP2C9 act 0.9.
For N#CC1=C(N)Oc2n[nH]c(-c3ccncc3)c2C1c1ccsc1 (stereo unspecified) the results were Mac1 fbg enh 6, Mac1 fbg inh -10, CYP2C19 inh 46, CYP2C9 inh 89*, CYP2C19 act 0.5 and CYP2C9 act 0.1.
Screening N#Cc1c(Sc2ncc(C(F)(F)F)cc2Cl)nsc1C/C=N\OCc1c(F)cccc1Cl returned Mac1 fbg enh -2, Mac1 fbg inh 0, CYP2C19 inh 33, CYP2C9 inh -83, CYP2C19 act 0.7 and CYP2C9 act 1.8.
COc1cccc(-c2cc(C(F)(F)F)n3ncc(C(=O)NCC4CCCO4)c3n2)c1 (stereo unspecified) was read as Mac1 fbg enh 4, Mac1 fbg inh 17, CYP2C19 inh 46, CYP2C9 inh 55*, CYP2C19 act 0.5 and CYP2C9 act 0.5.
For O=C(Cc1ccccc1[N+](=O)[O-])Nc1ccc2c(c1)OCCO2 the results were Mac1 fbg enh 2 and Mac1 fbg inh 16.
For CC1CCCN(C(=O)C(C)Sc2nc(-c3ccccc3)cc(C(F)(F)F)n2)C1 (stereo unspecified) the results were Mac1 fbg enh -1, Mac1 fbg inh 30, CYP2C19 inh 71*, CYP2C9 inh 60*, CYP2C19 act 0.3 and CYP2C9 act 0.4.
C=CCn1nnc2sc3c(c2c1=O)CCC(C)C3 (stereo unspecified) was read as Mac1 fbg enh 0, Mac1 fbg inh -23, CYP2C19 inh 97*, CYP2C9 inh 49, CYP2C19 act 0 and CYP2C9 act 0.5.
`CCOC(=O)C1CCN(Cc2nc3ccccc3c(=O)n2-c2ccc(OCC)cc2)CC1` gave Mac1 fbg enh 1, Mac1 fbg inh 18, CYP2C19 inh 18, CYP2C9 inh 54*, CYP2C19 act 0.8 and CYP2C9 act 0.5.
`CC1CCCC(NC(=O)CCn2c(=O)oc3ccccc32)C1C` (stereo unspecified) gave CYP2C19 inh 43, CYP2C9 inh -101, CYP2C19 act 0.6 and CYP2C9 act 2*.
